PI5P4Ka inh: qHTS for Inhibitors of phosphatidylinositol 5-phosphate 4-kinase (PI5P4K) | Phosphatidylinositol 5-phosphate 4-kinase type-2 alpha (Homo sapiens), P48426 | PI5P4Kalpha enzyme, ADP-Glo luminescence, 60 min; stronger effect = lower value | 1.2% of 330,000 active | AID 652105, 2013 | max response, %; active = max response of -50% or lower; inconclusive = between -30% and -50%; inactive = -30% or higher; note: value at the top dose of about 77 µM; % is set by controls: 0 for no effect and ±100 for the full control effect
Target sequence (P48426 whole entry, looked up): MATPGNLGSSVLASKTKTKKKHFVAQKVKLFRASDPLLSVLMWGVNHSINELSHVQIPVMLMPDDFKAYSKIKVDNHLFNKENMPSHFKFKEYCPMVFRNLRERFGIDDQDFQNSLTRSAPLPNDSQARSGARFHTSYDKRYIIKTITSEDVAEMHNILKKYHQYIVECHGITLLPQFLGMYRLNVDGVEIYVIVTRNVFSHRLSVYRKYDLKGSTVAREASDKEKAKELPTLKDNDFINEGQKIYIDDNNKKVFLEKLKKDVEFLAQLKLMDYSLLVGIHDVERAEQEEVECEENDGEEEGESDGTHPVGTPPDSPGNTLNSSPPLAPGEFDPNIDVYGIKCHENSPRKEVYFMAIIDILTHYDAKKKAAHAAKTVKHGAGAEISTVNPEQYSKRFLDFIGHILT
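qHTS, 1536-well: enzyme/substrate mix, compound by pin tool, 5 microM ATP final; RT 60 min; ADP-Glo reagents 1 (45 min) then 2 (30 min); luminescence.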
HP1b binding inh: HTS for Inhibitors of HP1-beta Chromodomain Interactions with Methylated Histone Tails; AlphaScreen HP1-beta / biotin-H3K9me3 peptide binding; Potency, µM (titrated, usually from 114 µM), for inactives: top-dose activity change, negative = inhibition, hits mostly inhibitors; 0.56% of 390,000 active; note: potency is the fitted concentration of half-maximal effect; nearly all actives have a fitted effect of over 70% in size
Target sequence (P83916 whole entry, looked up): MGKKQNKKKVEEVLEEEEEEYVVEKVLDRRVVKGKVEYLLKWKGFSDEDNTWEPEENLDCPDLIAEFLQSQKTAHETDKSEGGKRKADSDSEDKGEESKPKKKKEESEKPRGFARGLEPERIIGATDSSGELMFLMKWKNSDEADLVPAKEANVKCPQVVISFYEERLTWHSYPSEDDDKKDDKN
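AlphaScreen: HP1-beta (50 nM) preformed 30 min with biotin-H3(1-18)K9me3 peptide (50 nM) in PBS pH 7.4, 0.01% Tween-20. Compound added for 30 min at RT, then streptavidin donor/nickel chelate acceptor beads (10 ug/mL) for 30 min.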
BAZ2B inh: qHTS Assay for Inhibitors of BAZ2B; Bromodomain adjacent to zinc finger domain protein 2B (Homo sapiens), Q9UIF8; AlphaScreen BAZ2B-H3K14Ac peptide displacement; Potency, µM (series often up to 114 µM), for inactives: at the highest dose activity change, negative = inhibition, hits mostly inhibitors; 4.4% of 360,000 active; AID 504333, 2011; note: potency is the fitted concentration of half-maximal effect; % is set by controls: 0 for no effect and ±100 for the full control effect; nearly all actives have a fitted effect of over 60% in size
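BAZ2B 50 nM plus b-H3(5-23)K14Ac 50 nM, PBS pH 7.4/0.01% Tween-20, 30 min RT; compound added (max 110 uM), 30 min RT; streptavidin donor/Ni-chelate acceptor beads 10 ug/mL final, 20 min dark; AlphaScreen read.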
JMJD2A Tudor inh: qHTS Assay for Inhibitors of JMJD2A-Tudor Domain. Lysine-specific demethylase 4A (Homo sapiens), O75164. AlphaScreen JMJD2A-Tudor / H3K4me3 peptide binding. Potency, µM (titrated, usually from 114 µM), without a hit: at the top dose activity change, negative = inhibition, most hits filed as inhibitors. 4.4% of 390,000 active; note: potency is the fitted concentration of half-maximal effect; % is set by controls: 0 for no effect and ±100 for the full control effect; nearly all actives have a fitted effect of over 50% in size
G9a inh-1: qHTS Assay for Inhibitors of Histone Lysine Methyltransferase G9a | Histone-lysine N-methyltransferase EHMT2 (Homo sapiens), Q96KQ7 | G9a H3K9 monomethylation, AlphaScreen, 2 h | Potency, µM (highest dose often 102 µM), for inactives: at the highest dose activity, negative = inhibition, hits mostly inhibitors | 8.8% of 350,000 active | AID 504332, 2011; note: potency is the fitted concentration of half-maximal effect; % is set by controls: 0 for no effect and ±100 for the full control effect; nearly all actives have a fitted effect of over 75% in size
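G9a (20 nM) was preincubated 15 min with compound, then reacted 2 h at room temperature with 500 nM biotin-H3K9 peptide and 20 µM SAM. Monomethyl-H3K9 detected by AlphaScreen using anti-H3K9me1 antibody.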
PLK1 PBD block: qHTS for Inhibitors of PLK1-PDB (polo-like kinase 1 - polo-box domain): Primary Screen; AID 720504, 2013; 2.8% of 360,000 active; Plk1 PBD binding of FITC phosphopeptide, fluorescence polarization; Potency, µM, for the others: max response, negative = inhibition, usual class: inhibitors; note: potency is the fitted concentration of half-maximal effect; series mostly up to about 57 µM; % is set by controls: 0 for no effect and ±100 for the full control effect; nearly all actives have a fitted effect of over 65% in size
G9a inh-2: qHTS Assay for Inhibitors of Histone Lysine Methyltransferase G9a: Hit Confirmation; shares compounds with JMJD2A Tudor inh; G9a H3K9 monomethylation, AlphaScreen, 2 h; Potency, µM, actives largely listed as inhibitors; 89% of 370 active; AID 588344, 2011; note: potency is the fitted concentration of half-maximal effect; nearly all actives have a fitted effect of over 65% in size
RGS4 inh: qHTS for Inhibitors of Regulator of G Protein Signaling(RGS) 4: Hit Validation | Potency, µM, most hits filed as inhibitors | AID 602388, 2012 | 80% of 25 active | shares compounds with JMJD2A Tudor inh | RGS4 GAP activity, Transcreener GDP fluorescence polarization
ADP-Glo counter: qHTS for Inhibitors of PI5P4K: ADP-Glo counter assay. shares compounds with PI5P4Ka inh. ADP-Glo detection counter-screen, luciferase luminescence, no enzyme. Potency, µM (doses to about 76.9 µM), for inactives: at the highest dose activity change, negative = inhibition, usual class: inhibitors. 1,100 tested, under 10 active. AID 743285, 2014
TbPYK confirm: qHTS of Trypanosoma Brucei Inhibitors: Confirmatory Assay for Cherry-picked Compounds. shares compounds with PLK1 PBD block. recombinant TbPYK, Kinase-Glo ATP luminescence. Potency, µM (titrated, usually from 76.9 µM), for inactives: at the top dose activity change, negative = inhibition, hits mostly inhibitors. 67% of 890 active. AID 720569, 2013; note: potency is the fitted concentration of half-maximal effect; % is set by controls: 0 for no effect and ±100 for the full control effect; nearly all actives have a fitted effect of over 70% in size
TbPYK ADP-Glo: qHTS of Trypanosoma Brucei Inhibitors: Orthogonal Assay for Cherry-picked Compounds | 62% of 890 active | shares compounds with PLK1 PBD block | recombinant TbPYK, ADP-Glo luminescence, 60 min | AID 720584, 2013 | Potency, µM (series often up to 76.9 µM), for the others: top-dose activity change, negative = inhibition, most hits filed as inhibitors; note: potency is the fitted concentration of half-maximal effect; % is set by controls: 0 for no effect and ±100 for the full control effect; nearly all actives have a fitted effect of over 75% in size
* hit, by the source's call; ? = inconclusive; . = not tested or not shown; [ ] = another dose, or the depositor's remark. Sampled rows, rich in hits. Any-hit rate of the full collection: about 12%. Unless noted, calls come from the whole dose curve; as a rule, active = well fitted curve in the direction sought with a large enough effect; inconclusive = small, poorly fitted or top-dose-only effect, or another doubt; inactive = no such curve, though single readings can be large; an effect the other way counts as inactive or inconclusive.

SMILES	PI5P4Ka inh	HP1b binding inh	BAZ2B inh	JMJD2A Tudor inh	G9a inh-1	PLK1 PBD block	ADP-Glo counter	others
COc1ccc([N+](=O)[O-])cc1NC(=O)CSc1nc(C)cc(C)n1	?	18%	-4%	?	2.5µM*	13µM*	.	G9a inh-2=6.3*;TbPYK confirm=28µM*;TbPYK ADP-Glo=16µM*
CCOC(=O)c1ccc(NC(=O)c2sc3nc(N4CCOCC4)c4c(c3c2N)CCCC4)cc1	-5	32%	-1%	9%	10%	-18%	.	TbPYK confirm=?;TbPYK ADP-Glo=?
OCC1(Cc2ccc(Cl)cc2)CCN(Cc2ccc(F)c(F)c2)CC1	20	55%	-14%	-16%	-10%	-6%	.
Cc1ccc(C(c2cc(Cl)c3cccnc3c2O)N2CCN(C)CC2)cc1 (configuration not stated)	-89*	?	22µM*	45µM*	3.5µM*	1.5µM*	6%
COc1ccc(C(=O)/C=C/c2cccs2)c(OC(=O)N2CCOCC2)c1	0	15%	-7%	-5%	17%	-1%	.
COCCNC(=O)c1cc(-c2ccccc2)sc1N	-63*	.	.	.	.	-25%	-5%
O=C(c1ccc(F)cc1)n1nc(-c2cccnc2)nc1NCc1ccc(F)cc1	.	60%	5%	1%	-3%[59 µM]	.	.
Cc1ccc(/C(CSc2nccn2-c2ncc(C(F)(F)F)cc2Cl)=N\O)cc1	6	18%	-15%	-22%	6%[59 µM]	-3%	.
O=C(CC(c1ccccc1)c1cc(Br)ccc1O)NCC1(c2ccccc2)CCCC1 (configuration not stated)	.	-7%	?	-31%	-23%[59 µM]	.	.
CS(=O)(=O)c1sc2nc(-c3cccs3)cc(-c3ccccc3)c2c1N	-52*	45%	?	89µM*	?	8.4µM*	-11%	TbPYK confirm=?;TbPYK ADP-Glo=35µM*
O=C(CCS(=O)(=O)c1cc2c3c(c1)CCN3C(=O)CC2)NCc1ccc(F)cc1	.	15%	-11%	-15%	-31%[59 µM]	.	.
CCN(CC(=O)Nc1ccc(NC(C)=O)cc1)Cc1c(O)ccc2cc(Br)ccc12	-71*	71µM*	50µM*	50µM*	1.8µM*	9.5µM*	-5%	G9a inh-2=0.45*
O=S(=O)(c1ccsc1)N1CCN(c2nc(-c3cccs3)nc3ccccc23)CC1	.	.	.	-14%	.	.	.
CC(=O)Nc1ccc2nc(SCC(=O)NCCOc3ccccc3)sc2c1	-61*	9%	?	?	11%[59 µM]	3.4µM*	2%
O=C(O)c1ccc(-c2nc(-c3ccccc3Cl)cs2)cc1	-65*	19%	?	-10%	.	-20%	2%
Cc1ccc(CNC(=O)CSc2ncccn2)cc1	?	16%	-5%	-7%	?	-1%	3%	G9a inh-2=22*
COCCN(C(=O)CSc1nnc(-c2cccc(F)c2)n1N)c1c(N)n(CC(C)C)c(=O)[nH]c1=O	-12	30%	-9%	-9%	-16%	-2%	.
COc1ccc(Cl)cc1C(Nc1cccnc1)c1ccc2cccnc2c1O (configuration not stated)	-72*	?	35µM*	35µM*	4µM*	4.2µM*	2%
[O-][n+]1c2c(nn1-c1ccccc1)/C(=N/O)CCC2	1	43%	-9%	-8%	-8%	-22%	.
COc1ccccc1/C=C1\SC(=S)N(CCC(=O)N2CCCCC2CCO)C1=O (configuration not stated)	1	-11%	-33%[57.1 µM]	?	?	-11%	.
COc1ccccc1/C(C)=N/Oc1cc(N)cc([N+](=O)[O-])c1	3	1%	?	?	-1%[12.7 µM]	4%	.
O=C(O)c1ccccc1C=NNc1ccc([N+](=O)[O-])cn1	-4	-11%	.	-17%	.	-2%	.
CCOC(=O)C1CCCN(C(=O)c2cc(-c3ccco3)nc3ccccc23)C1 (configuration not stated)	-85*	40µM*	.	14µM*	.	?	-7%	RGS4 inh=27*
Fc1cccc(Cl)c1CNc1ccc(N2CCCC2)cc1	-63*	25µM*	13µM*	20µM*	1.8µM*	21µM*	-21%	G9a inh-2=5.6*
CC(C)NC(=O)c1ccc2c3n(nc2c1)-c1ccccc1CO3	-52*	21%	24%	-11%	23%[12.7 µM]	-4%	?
Cc1ccc([N+](=O)[O-])cc1NC(=O)CCSc1ccc(Cl)cc1	-70*	14%	-3%	-12%	4%[59 µM]	1%	-2%
COc1ccccc1CN1CCC2(CC1)CCN(S(=O)(=O)c1ccccc1)CC2	.	.	.	.	-3%[12.7 µM]	.	.
CC(Sc1nnc(COc2ccc(Cl)cc2)n1-c1ccccc1)C(=O)O (configuration not stated)	?	21%	-6%	-15%	1%[0.501 µM]	-7%	.
